Bioassay records from PubChem BioAssay.
In the library only some 2.1% were active in any assay of this set; here they are far more common.
YB-1 expression = YB-1 expression inhibition; U2OS, qRT-PCR YB-1 vs CDIP delta delta Cp, 16 h; stronger effect = higher value; zero = DMSO, each unit about twofold; delta delta Cp (YB-1 minus CDIP) (no concentration beside the values); 0.37% of 30,000 active; AID 434959;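 active = delta delta Cp rounded down to an integer at or above 3, about 3 SD of DMSO wells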;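 note: higher means less YB-1 transcript or more CDIP transcript relative to DMSO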
U2OS ROS induce = raises reactive oxygen species in U2OS cancer cells. 2% of 46,000 active. U2OS ROS induction, H2DCF-DA fluorescence. AID 624156. ROS induction (% of piperlongumine), % at 10 µM; in the data active = ROS induction above about 79%, passing the limit was not always enough
Of the large screens only hits and unclear results are named; the others gave an inactive call.

C=C1C(=O)O[C@@H]2C[C@H](C)[C@@H]3CC(=O)C(C)=C3C[C@H]12	U2OS ROS induce 93
O=C(CSc1nnnn1-c1ccccc1)Nc1cc(Cl)ccc1C(=O)O	U2OS ROS induce 153.7 (no result: YB-1 expression)
CC1Cc2cc(S(=O)(=O)NN3CCOCC3)ccc2N1C(=O)C1CC1 (stereo not given)	none (no result: YB-1 expression)
CC(=O)Oc1ccc2cc(-c3nc4c(s3)CCc3ccccc3-4)c(=O)oc2c1	U2OS ROS induce 129 (no result: YB-1 expression)
C[C@H](CO)N1C[C@H](C)[C@H](CN(C)Cc2ccc(Oc3ccccc3)cc2)Oc2ccc(NS(=O)(=O)c3ccc(F)cc3)cc2CC1=O	U2OS ROS induce 114
COCCn1c(C)cc(C=C2C(=O)N(C)C(=S)N(C)C2=O)c1C	none
C[C@H]1CN([C@@H](C)CO)C(=O)Cc2cc(NS(=O)(=O)c3cn(C)cn3)ccc2O[C@H]1CN(C)Cc1ccc(-c2ccccc2)cc1	U2OS ROS induce 94.6
O=C1CCCc2c1cc(C(=O)Nc1ccccc1)c(=O)n2-c1ccccc1	none (no result: YB-1 expression)
CCCc1c(C(=O)NC2CCN(C(=O)OCC)CC2)cnn1-c1ccccc1	none (no result: YB-1 expression)
C[C@@H]1CN([C@H](C)CO)C(=O)Cc2cc(NS(=O)(=O)c3cn(C)cn3)ccc2O[C@@H]1CN(C)Cc1ccc(Oc2ccccc2)cc1	U2OS ROS induce 80.5
C[C@@H]1CN([C@@H](C)CO)C(=O)c2cccc(NS(=O)(=O)c3cn(C)cn3)c2O[C@H]1CN(C)Cc1ccc2c(c1)OCO2	U2OS ROS induce 85.9
COc1ccc(N=c2cc(-c3ccc(OC)cc3)oc3ccc(O)cc23)cc1	U2OS ROS induce 193.5 (no result: YB-1 expression)
C[C@H](CO)N1C[C@H](C)[C@H](CN(C)S(=O)(=O)c2cccs2)Oc2ncc(C#Cc3ccc(C(F)(F)F)cc3)cc2C1=O	YB-1 expression 5.97, U2OS ROS induce 110.1
C[C@H]1CN([C@@H](C)CO)C(=O)Cc2cc(N(C)C)ccc2O[C@@H]1CN(C)Cc1ccc(C(=O)O)cc1	U2OS ROS induce 112.6
Cc1ccccc1OCC(=O)NC(c1ccccc1)c1c(O)ccc2ccccc12 (stereo not given)	none (no result: YB-1 expression)
C[C@H]1CN([C@@H](C)CO)C(=O)c2cccc(NC(=O)Nc3cccc4ccccc34)c2O[C@H]1CN(C)S(=O)(=O)c1ccc(F)cc1	none
CS/C(NC1CCCCC1)=C(/C#N)S(=O)(=O)c1ccc(Cl)cc1	none
CCn1c(=NC(=O)c2ccc(S(=O)(=O)N(C)C)cc2)sc2ccccc21	none
COC(=O)c1ccc2c(c1)N(CC#N)C(=O)CS2	none (no result: YB-1 expression)
CC1=C(C(=O)Nc2ccc(C(=O)NCc3ccc4c(c3)OCO4)cc2)SCCO1	none (no result: YB-1 expression)
O=C1Nc2ccc(Br)cc2/C1=C/c1cc2c([nH]1)CCCC2	none
C[C@H]1CN([C@@H](C)CO)C(=O)c2cccc(NC(=O)Nc3ccc4c(c3)OCO4)c2O[C@@H]1CN(C)Cc1ccc(C(F)(F)F)cc1	none
C[C@H](CO)N1C[C@H](C)[C@@H](CN(C)Cc2ccncc2)Oc2c(NC(=O)CCCCCC(=O)Nc3ccccc3N)cccc2C1=O	none
CC(=O)N(CCN(C)C)c1nc2cc(C)cc(C)c2s1	none (no result: YB-1 expression)
Cc1ccc2[nH]c3c(c2c1)CCCC3NC1CCCCC1 (stereo not given)	none (no result: YB-1 expression)
COC(=O)CCCCCCC(=O)N/N=C/c1c(F)c(F)c(F)c(F)c1F	U2OS ROS induce 266.3
C[C@H]1CN([C@@H](C)CO)C(=O)c2cc(NC(=O)Nc3ccc4c(c3)OCO4)ccc2O[C@H]1CN(C)C(=O)Nc1ccc(F)cc1	U2OS ROS induce 86
CC(C)NC(=O)N(C)C[C@@H]1Oc2c(NC(=O)Nc3ccc4c(c3)OCO4)cccc2C(=O)N([C@H](C)CO)C[C@@H]1C	none
S=C(Nc1ccccc1)N1CCN(c2ccc3nnc(-c4ccccc4)n3n2)CC1	U2OS ROS induce 240 (no result: YB-1 expression)
Cc1cc(C)c(Cn2c(S(=O)(=O)Cc3ccccc3)nc3ccccc32)c(C)c1	none (no result: YB-1 expression)
O=c1[nH]c(CSc2nnc(-c3ccccc3)n2C2CCCCC2)nc2ccccc12	none (no result: YB-1 expression)
C[C@@H]1CN([C@@H](C)CO)C(=O)Cc2cc(NS(=O)(=O)c3cn(C)cn3)ccc2O[C@@H]1CN(C)Cc1ccncc1	none
Cc1cc(-n2nc3ccccc3n2)c2oc(SCc3nnc(-c4ccccc4)o3)nc2c1	none (no result: YB-1 expression)
COc1ccc(NC(=O)Nc2ccc3c(c2)CC(=O)N([C@@H](C)CO)C[C@H](C)[C@H](CN(C)Cc2ccc(C(=O)O)cc2)O3)cc1	U2OS ROS induce 133.3
